Screens as filed in PubChem.
HT1080 IDH1KD tx – HT-1080 IDH1 knockdown cell toxicity (counter line); HT-1080 IDH1 knockdown viability, ATP luminescence, 48 h; Potency, µM (top dose mostly 46.1 µM), most hits filed as cytotoxic; 2% of 360,000 active; AID 686971
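Using the IDH1-knockdown HT-1080 line run in the same batch and compound series as the NT line, viability after 48 h at 37 °C was determined by CellTiter-Glo luminescence and expressed as % activity.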
DT40 TDP1 CPT – DT40-hTDP1 cell growth loss with CPT; chicken DT40 Tdp1-/-;hTDP1 cells + 20 nM CPT, ATP luminescence, 48 h; Potency, µM (highest dose often 46.2 µM), actives largely listed as inhibitors; 12% of 420,000 active; also: nearly all actives have a fitted effect of over 55% in size
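Cell growth measured by CellTiter-Glo luminescence after a minimum 48 h, 37 C compound exposure with 20 nM CPT in Tdp1-knockout DT40 cells stably expressing hTDP1, seeded 400/well; qHTS titration format.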
HT1080NT lethal – kills 2HG-producing HT-1080-NT fibrosarcoma cells | 1.6% of 360,000 active | HT-1080-NT fibrosarcoma viability, CellTiter-Glo ATP luminescence, 48 h | Potency, µM (doses to about 46.1 µM), most hits filed as cytotoxic;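 also: NT is the 2HG producing partner of a matched IDH1 knockdown line; nearly all actives have a fitted effect of over 55% in size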
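Viability of the 2HG-overproducing fibrosarcoma line after 48 hours of compound exposure at 37 degrees C was determined by luminescence with CellTiter-Glo, and concentration-effect curves were then fitted and categorized.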
IL-1B inflam inh – inflammasome signaling inhibition, IL-1 beta readout; activity change, % at 57.5 µM; THP-1 LPS/ATP IL-1B secretion, AlphaLISA, 16 h; hits give low values; 4.7% of 360,000 active; in the data active = activity change below about -50%; inconclusive = mostly about -30% to -49%
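THP-1 cells pretreated 1 hr with compounds (up to 57.5 uM final), then stimulated with LPS (250 ng/mL final) plus ATP (1.25 mM final); secreted IL-1B measured by AlphaLISA after 16 hr, decreased signal indicating inhibition.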
TDP1 cell noCPT – qHTS for Inhibitors of human tyrosyl-DNA phosphodiesterase 1 (TDP1): qHTS in cells in absence of CPT; Potency, µM (titrated, usually from 46.2 µM), hits mostly inhibitors; 15% of 420,000 active; DT40 Tdp1-/- hTDP1 cells, no CPT, ATP luminescence, 48 h; also: nearly all actives have a fitted effect of over 55% in size
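A cellular qHTS used chicken DT40 cells lacking endogenous Tdp1 but carrying stably transfected human TDP1. Compounds were applied without camptothecin, and cell growth kinetics were judged by ATP-dependent luminescence after ≥48 hr.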
Of the large screens only hits and unclear results are named; the others gave an inactive call; ! = not active in a repeat. Compounds with a hit are over-represented: about 19% of the library has one in this group of screens. Unless noted, calls follow the shape of the dose curve; as a rule, active = well fitted curve in the direction sought with a large enough effect; inconclusive = small, poorly fitted or top-dose-only effect, or another doubt; inactive = no such curve, though single readings can be large; an effect the other way counts as inactive or inconclusive.

O=C(N/N=C/c1c[nH]c2ccc(Br)cc12)C1CC1	TDP1 cell noCPT inconclusive
Cc1cccc(N(C)C(CNS(=O)(=O)c2ccccc2)c2ccccc2)c1 (stereo unspecified)	DT40 TDP1 CPT 16.4µM, TDP1 cell noCPT inconclusive (no result: HT1080 IDH1KD tx, HT1080NT lethal, IL-1B inflam inh)
O=C(O)c1ccccc1C(=O)Nc1cccc([N+](=O)[O-])c1	none
CC(=O)N1CCCc2cc(S(=O)(=O)CCC(=O)N3CCN(c4cccc(C)c4)C(C)C3)ccc21 (stereo unspecified)	DT40 TDP1 CPT 21µM, TDP1 cell noCPT inconclusive
Cc1ccnc(N(C(=O)Nc2ccccc2)C2=NCC(C)(C)S2)c1	none
Cc1ccc(C)c(N2CCN(S(=O)(=O)c3ccc4c(c3)n(C)c(=O)c(=O)n4C)CC2)c1	none (no result: HT1080 IDH1KD tx, HT1080NT lethal, IL-1B inflam inh)
O=C(O)CCCNc1ccc(S(=O)(=O)N2CCCCC2)cc1	none
O=C(NC1CCCCC1)C(c1ccnc2ccccc12)n1c(=O)c(-c2ccccc2)nc2ccccc21 (stereo unspecified)	HT1080 IDH1KD tx 11.6µM, DT40 TDP1 CPT 10.3µM, HT1080NT lethal 13µM, TDP1 cell noCPT 13µM
COc1ccc(-n2nnnc2C2c3ccccc3C(=O)N2C2CCN(Cc3ccccc3)CC2)cc1 (stereo unspecified)	DT40 TDP1 CPT inconclusive, TDP1 cell noCPT 16.4µM
Cc1cn([C@H]2C[C@H](O)[C@@H](CCC(=O)NCCCn3ccnc3)O2)c(=O)[nH]c1=O	none
COC(=O)[C@@]1(Cc2ccc(F)cc2)[C@H]2c3cc(C(=O)N4CCCC4)n(Cc4ccc(C(F)(F)F)nc4)c3C[C@H]2CN1C(=O)c1ccccc1	DT40 TDP1 CPT inconclusive, IL-1B inflam inh inconclusive, TDP1 cell noCPT inconclusive
CC(=O)Nc1cccc(/C(C)=N/NS(=O)(=O)c2ccc(C)cc2)c1	none
Cc1cccc(NC(=O)CCc2ccccc2)c1	none
CCCCN(CC)CCNC(=S)Nc1ccc2nc(N3CCN(C)CC3)cc(C)c2c1	HT1080 IDH1KD tx inconclusive, DT40 TDP1 CPT inconclusive, HT1080NT lethal 26µM, IL-1B inflam inh -55, TDP1 cell noCPT 18µM
CCOC(=O)c1sc(NC(=O)c2ccoc2C)c(C(N)=O)c1C	DT40 TDP1 CPT 26µM, TDP1 cell noCPT 16µM
CSc1cccc(-n2cc(-c3ccc4c(c3)OCO4)[nH]c2=O)c1	HT1080 IDH1KD tx inconclusive, DT40 TDP1 CPT 4.6µM, HT1080NT lethal inconclusive, TDP1 cell noCPT 5.2µM
CC1=C(C(=O)Nc2cc(Cl)ccc2C)C(c2cccs2)n2ncnc2N1 (stereo unspecified)	TDP1 cell noCPT inconclusive (no result: HT1080 IDH1KD tx, HT1080NT lethal, IL-1B inflam inh)
CC(C(=O)NN=C(c1ccccc1)c1ccccc1)N1CCOCC1 (stereo unspecified)	DT40 TDP1 CPT inconclusive, TDP1 cell noCPT 16.4µM
Cc1cccc(NC(=S)NC(C)C(c2ccccc2)N2CCN(C)CC2)c1C (stereo unspecified)	DT40 TDP1 CPT inconclusive, IL-1B inflam inh -50.5, TDP1 cell noCPT 25.9µM
Cc1cccc(/C=C(\c2nc3ccccc3[nH]2)S(=O)(=O)c2ccccc2)c1	HT1080 IDH1KD tx 9.2µM, DT40 TDP1 CPT 4.1µM, HT1080NT lethal 9.2µM, IL-1B inflam inh -110, TDP1 cell noCPT 2.6µM
CCOCCn1c(=O)c2c(nc3n2CCN3c2ccc(CC)cc2)n(C)c1=O	DT40 TDP1 CPT 15µM, TDP1 cell noCPT inconclusive
O=C1CCCCC1C1(O)C(=O)Nc2ccccc21 (stereo unspecified)	none
CCCCc1noc2c1/C(=N\O)CC(c1ccccc1)C2 (stereo unspecified)	none
Nc1c2c(nc3sc4c(c13)CCCC4)-c1ccccc1CC2	HT1080 IDH1KD tx 18µM, HT1080NT lethal inconclusive, IL-1B inflam inh -88, TDP1 cell noCPT inconclusive
CCC(=O)N1c2ccc(S(=O)(=O)CCC(=O)Nc3ccc(Br)c(C)c3)cc2CC1C (stereo unspecified)	DT40 TDP1 CPT 18µM, TDP1 cell noCPT 21µM (no result: HT1080 IDH1KD tx, HT1080NT lethal, IL-1B inflam inh)
C/C(=N\NC(=S)NCCc1ccccc1)c1ccc(O)cc1O	HT1080 IDH1KD tx inconclusive, DT40 TDP1 CPT inconclusive, HT1080NT lethal inconclusive, TDP1 cell noCPT inconclusive
CCC(=O)Nc1cc2c(cc1Cl)-c1ccccc1C2	DT40 TDP1 CPT inconclusive, TDP1 cell noCPT inconclusive
N#CC(c1ccc(Cl)cc1)c1ccc2c(C(F)(F)F)cc(C(F)(F)F)nc2n1 (stereo unspecified)	HT1080 IDH1KD tx 15µM, DT40 TDP1 CPT 0.65µM, HT1080NT lethal 10µM, IL-1B inflam inh -105, TDP1 cell noCPT 0.58µM
COc1cccc(Cn2cnc(-c3ccccc3OC)c2-c2ccco2)c1	DT40 TDP1 CPT 18µM, TDP1 cell noCPT 18µM
CCCn1c(=N)n(CC(O)c2ccc(C)cc2)c2ccccc21 (stereo unspecified)	DT40 TDP1 CPT inconclusive, IL-1B inflam inh inconclusive, TDP1 cell noCPT 23µM
CCC(CC)c1nnc(NC(=O)C2CCCO2)s1 (stereo unspecified)	none
COc1cccc(N2CCN(C(=O)C3CCCN(S(=O)(=O)c4cccc5nsnc45)C3)CC2)c1 (stereo unspecified)	DT40 TDP1 CPT 9.2µM, TDP1 cell noCPT 9.2µM (no result: HT1080 IDH1KD tx, HT1080NT lethal, IL-1B inflam inh)
O=C(N/N=C/c1c(O)ccc2ccccc12)c1cccc(C(F)(F)F)c1	HT1080 IDH1KD tx 2.3µM, DT40 TDP1 CPT 0.65µM, HT1080NT lethal inconclusive, TDP1 cell noCPT 1µM
Cc1cc(C)n(-c2nc(NCC(C)O)c3c4c(sc3n2)CCCC4)n1 (stereo unspecified)	DT40 TDP1 CPT inconclusive, TDP1 cell noCPT 18µM
CC(C)CCNC(=O)COc1ccc2c(c1)C(=O)CC(C)(C)O2	TDP1 cell noCPT inconclusive
OC(CN1CCOCC1)Cn1cnc2ccccc21 (stereo unspecified)	HT1080NT lethal inconclusive
S=C(Nc1ccc(Cl)cc1)NC1CCCCC1	HT1080 IDH1KD tx inconclusive, DT40 TDP1 CPT inconclusive, TDP1 cell noCPT inconclusive
CS(=O)(=O)Nc1ccc(C(=O)Nc2ccc3c(c2)OCO3)cc1	HT1080 IDH1KD tx inconclusive
Cc1ccnc(NC(=O)CCC(=O)N(CC(=O)NC(C)(C)C)c2ccc3c(c2)OCCO3)c1	none
CCN(CC)CCCNC(=O)C1CCN(C(=O)c2cc3sccc3n2Cc2ccc(F)cc2)CC1	HT1080 IDH1KD tx inconclusive, HT1080NT lethal inconclusive
Nc1c(C(=O)Nc2ccc(F)cc2)nnn1-c1cccc(C(F)(F)F)c1	IL-1B inflam inh inconclusive, TDP1 cell noCPT inconclusive
Cc1onc(-c2c(F)cccc2Cl)c1C(=O)Nc1sc2c(c1C(N)=O)CCC2	HT1080 IDH1KD tx 14µM, DT40 TDP1 CPT 11µM, HT1080NT lethal 11µM, IL-1B inflam inh inconclusive, TDP1 cell noCPT 11µM
C=CC[n+]1c(-c2ccc(Cl)cc2Cl)csc1Nc1ccc(NC(C)=O)cc1	HT1080 IDH1KD tx 18µM, DT40 TDP1 CPT inconclusive, HT1080NT lethal inconclusive, IL-1B inflam inh -80, TDP1 cell noCPT 21µM
CN=C1S/C(=C\c2cc(C)n(-c3ccccc3F)c2C)C(=O)N1C	DT40 TDP1 CPT 15µM, TDP1 cell noCPT 23µM
CCOc1ccc(CN2CCN(C(=O)c3cccc(F)c3)CC2)cc1	HT1080NT lethal inconclusive, IL-1B inflam inh -60
Cc1ccc(NC(=O)c2oc3ccc(S(=O)(=O)N4CCC5(CC4)OCCO5)cc3c2C)cc1C	DT40 TDP1 CPT 8.2µM!, TDP1 cell noCPT inconclusive
